Compound activity deposited in PubChem BioAssay by National Center for Advancing Translational Sciences (NCATS).
DRD3 agonist = qHTS of D3 Dopamine Receptor Agonist: qHTS. 0.58% of 410,000 active. D(3) dopamine receptor (Homo sapiens), P35462. max activation, %. D3R DiscoveRx beta-arrestin cells, luminescence, 90 min; in the data active = max activation above about 30%; also: 0% is about no effect
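Agonist mode: compounds and dopamine controls were applied to plated cells for 90 min at 37 degrees C after an overnight attachment at 1500 cells/well. Luminescent read-out followed 30 - 60 minutes at room temperature with DiscoveRx detection reagent.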
TDP1 cell CPT = qHTS for Inhibitors of human tyrosyl-DNA phosphodiesterase 1 (TDP1): qHTS in cells in presence of CPT | chicken DT40 Tdp1-/-;hTDP1 cells + 20 nM CPT, ATP luminescence, 48 h | 12% of 420,000 active | Potency, µM (doses to about 46.2 µM), for inactives: top-dose activity change, negative = growth inhibition, usual class: inhibitors | AID 686979, 2013; also: potency is read from the fitted curve at half-maximal effect; % is scaled to controls: 0 for no effect and ±100 for the full control effect; nearly all actives have a fitted effect of over 55% in size
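Chicken DT40 Tdp1-/- cells complemented with human TDP1, 400 cells/well, exposed to compounds plus 20 nM camptothecin for at least 48 h at 37 C; viability read as ATP content by CellTiter-Glo luminescence.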
TDP1 cell noCPT = qHTS for Inhibitors of human tyrosyl-DNA phosphodiesterase 1 (TDP1): qHTS in cells in absence of CPT. DT40 Tdp1-/- hTDP1 cells, no CPT, ATP luminescence, 48 h. Potency, µM (top dose mostly 46.2 µM), inactives show top-dose activity change, negative = growth inhibition, hits mostly inhibitors. 15% of 420,000 active; also: potency is read from the fitted curve at half-maximal effect; % is scaled to controls: 0 for no effect and ±100 for the full control effect; nearly all actives have a fitted effect of over 55% in size
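No-CPT arm: Tdp1-/-;hTDP1 DT40 cells (400/well) plus compounds, incubated ≥48 hr at 37 °C. Readout CellTiter-Glo luminescence.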
ClpP mod = qHTS Assay for Activators of ClpP; Potency, µM (doses to about 57.5 µM), for the others: top-dose activity change, negative = active; purified B. subtilis ClpP, FRET peptide cleavage, 20 min; 1.9% of 340,000 active; active = well fitted falling curve with a large enough effect; inconclusive = small, poorly fitted or top-dose-only effect; inactive = no such curve, though single readings can be large or run the other way; also: potency is read from the fitted curve at half-maximal effect; the source files actives as falling curves though it sought activators and does not explain the sign; nearly all actives have a fitted effect of over 65% in size
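Buffer: 100 mM Tris/HCl pH8, 100 mM KCl, 0.05% low protease BSA, 2.5% glycerol, 0.01% Tween-20. ClpP 10 microg/mL final; 20 min RT; delta FRET normalized to ADEP and DMSO controls.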
IL-1B inflam inh = qHTS for Inhibitors of Inflammasome Signaling: IL-1-beta AlphaLISA Primary Screen; AID 743279, 2014; activity change, % at 57.5 µM; 4.7% of 360,000 active; THP-1 LPS/ATP IL-1B secretion, AlphaLISA, 16 h; active compounds read low; in the data active = activity change below about -50%; inconclusive = mostly about -30% to -49%; also: % is scaled to controls: 0 for no effect and ±100 for the full control effect
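THP-1 cells pretreated 1 hr with compounds (up to 57.5 uM final), then stimulated with LPS (250 ng/mL final) plus ATP (1.25 mM final); secreted IL-1B measured by AlphaLISA after 16 hr, decreased signal indicating inhibition.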
D3 antag = qHTS of D3 Dopamine Receptor Antagonist: qHTS. D3R cells, DiscoveRx beta-arrestin luminescence, antagonist mode; active compounds read low. max response, negative = inhibition, %. 2.5% of 360,000 active. AID 652054, 2013; in the data active = max response below about -50%; inconclusive = no clear call, values can overlap the other calls; also: % is scaled to controls: 0 for no effect and ±100 for the full control effect
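Cells plated overnight at 1500 cells/well, then exposed to library compounds with dopamine controls for 90 minutes at 37 degrees C. DiscoveRx reagent added for 30–60 minutes at room temperature; luminescence read, quantitative HTS format.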
* = called active by the depositor; ? = inconclusive; / = no result shown; [ ] = dose if it differs, or a comment. Compounds with a hit are over-represented: about 21% of the library has one in this group of screens. Unless noted, calls follow the shape of the dose curve; as a rule, active = well fitted inhibition curve with a large enough effect; inconclusive = small, poorly fitted or top-dose-only effect; inactive = flat fitted curve, though single readings scatter.

SMILES	DRD3 agonist	TDP1 cell CPT	TDP1 cell noCPT	ClpP mod	IL-1B inflam inh	D3 antag
COc1ccc(NC(=O)COc2ccc(N(C)S(=O)(=O)c3ccc(Cl)cc3)cc2)cc1OC	-1.4	7.31µM*	4.61µM*	1.2%	-6.1	3.9
CC(=O)Nc1ccc(S(=O)(=O)Nc2ccc(Cl)cn2)cc1	1.3	-6.2%	-5.0%	1.0%	7.9	15.2
COc1c(F)cccc1C1=CC(=O)C[C@H](c2ccc(F)cc2)C1	-0.2	-28.1%	-6.4%	0.3%	-29.7	6.4
C/C=C/Cn1c(SCc2ccc(Cl)cc2)nc2c1c(=O)[nH]c(=O)n2C	0.1	18.4µM*	23.1µM*	0.8%	17.8	7.4
CC1c2ccccc2N(S(=O)(=O)c2ccccc2)C1C (stereo not drawn)	-13.0	?	23.1µM*	/	31.8	2.4
COc1ccc(Cl)cc1NC(=O)CN(C)C(=O)c1cc(C)oc1C	-1.4	3.3%	15.0%	-3.7%	-19.6	-1.8
COC(C[C@H]1O[C@H]1C(=O)[C@@H](C)OCc1ccccc1)OC	7.6	10.3µM*	?	0.4%	-12.8	-1.2
COc1ccc(CNC(=O)CC2N=C3c4ccccc4N=C(SCC(=O)Nc4ccc(C(C)C)cc4)N3C2=O)cc1 (stereo not drawn)	-21.7	-9.9%	-21.7%	0.5%	/	/
COCCCNc1ncnc2sc(C(=O)N3CCOCC3)c(C)c12	/	10.9%	-9.1%	/	/	/
CN1C[C@@H]2C(c3ccc(Cl)nc3)C3(c4cccnc4)CC2(C3)[C@H]1c1ccccc1 (stereo partly drawn)	3.0	-4.9%	-22.7%	0.0%	-0.1	21.1
O=C1NC[C@H](c2ccccc2)OC(=O)[C@H](Cc2ccc(F)cc2)C/C=C\C[C@H]1CC(=O)N(CCO)Cc1ccccc1	-2.7	10.3µM*	8.2µM*	1.3%	-60.2*	34.9
S=c1[nH]nc(-c2cc3ccccc3o2)n1Cc1ccccc1	-16.8	?	?	3.16µM*	-3.9	?
Cc1ccc(S(=O)(=O)NC(C)(C)CSc2nnc(Nc3ccccc3)s2)cc1	1.4	23.1µM*	?	-2.6%	-7.5	3.8
CCOC(=O)c1cc(-c2ccccc2)n(CC(=O)N2CCCC2)c1C	4.9	-28.5%	-15.2%	-0.6%	-8.6	73.7
CCOC(=O)c1ccc(NC(=O)c2nc[nH]c2C(=O)N[C@@H](C)CO)cc1	-8.4	-1.2%	20.6µM*	-0.7%	?	-28.9
Cc1cccc(Cc2c(C)nc3nc(SCC(=O)O)nn3c2C)c1	-3.8	-1.6%	-1.0%	-2.1%	-0.2	-6.6
Cc1cc2nc(-c3ccccc3)c(CC3CCCCC3)n2c(C)c1Br	-7.3	23.1µM*	14.6µM*	-3.2%	33.1	4.0
COc1cccc(NC(=O)CSc2nc(-c3ccccc3)nc3c2Cc2cc(Cl)ccc2O3)c1	8.1	10.1%	3.5%	-5.1%	/	/
c1cc2c3c(cccc3c1)NC1(CCCC1)N2	-3.1	?	-27.9%	-1.7%	-10.4	-25.8
Cn1c(NCCOc2ccccc2)nc2cc(-c3ccc(F)cc3)sc2c1=O	-5.4	?	?	-7.2%	1.5	0.0
O=C(Nc1nc2c(F)cc(F)cc2s1)C1CCN(C(=O)c2ccc(F)cc2)CC1	10.1	?	?	/	10.3	6.5
COc1cc2c(cc1OC)C(C)N(CCc1ccc(Cl)cc1)CC2 (stereo not drawn)	-6.9	?	?	/	-58.8*	-9.0
O=C(Nc1nc2ccccc2[nH]1)c1ccc(Br)o1	6.5	?	14.6µM*	/	15.0	-12.1
O=C(O)c1cccc2c1Cc1cc([N+](=O)[O-])ccc1-2	-14.3	-17.4%	?	/	?	-26.5
COCC(=O)Nc1cc([N+](=O)[O-])ccc1C	-0.3	23.1µM*	?	-1.7%	-5.3	7.8
SMILES	DRD3 agonist	TDP1 cell CPT	TDP1 cell noCPT	ClpP mod	IL-1B inflam inh	D3 antag
Cc1cc(C)n2nc(SCc3nnc(-c4ccccc4Br)o3)nc2n1	13.2	-1.7%	?	17.8µM*	26.2	1.0
CC(C)OCCCn1c(-c2ccco2)nc2nc3ccccc3nc21	-13.8	?	23.1µM*	17.8%	-16.9	-7.6
CCOC(=O)C1CCN(c2nc3ccccc3nc2C(C#N)C(=O)OC(C)C)CC1 (stereo not drawn)	2.9	16.4µM*	11.6µM*	-3.5%	-16.9	16.0
OC(COc1cccc2ccccc12)CN1CCN(c2ccccc2Cl)CC1 (stereo not drawn)	27.3	18.4µM*	?	-13.0%	-8.5	-80.6*
CCOC(=O)c1c(NC(=O)COc2ccc(Br)cc2)sc(C(C)=O)c1C	16.7	?	9.2µM*	-1.4%	/	/
CCN(Cc1nc2cc(Cl)ccc2c(=O)[nH]1)C(=O)c1cc(C2CC2)nn1-c1ccccc1	-6.7	5.17µM*	2.91µM*	-2.1%	17.5	-10.1
Cc1cccc(-c2cccc(C(=O)N3CCc4c(cnc(C)c4CNC(=O)c4cncs4)C3)c2)c1	/	-5.3%[9.04 µM]	?	/	/	/
Cc1cccc(N2CCN(C(=O)COc3ccc4c(C)cc(=O)oc4c3C)CC2)c1C	4.6	13µM*	14.6µM*	/	?	13.5
CN1CCN(c2ccc(CNC(=O)c3ccc(-c4ccc(F)c(F)c4)c4ccoc34)cc2)CC1	-12.6	?	18.4µM*	150.5%	-17.5	-66.5*
Cc1ncc(CN2CCCC(C(=O)Nc3ccc(-c4cccc(F)c4)cc3)C2)s1 (stereo not drawn)	-4.7	?	?	-11.4%	?	-2.9
O=C(NCc1ccc2c(c1)OCO2)c1ccc(N2CCCCCC2)c([N+](=O)[O-])c1	-11.0	?	?	-0.4%	-14.9	-60.2*
O=C(NNc1nc2ccccc2o1)c1ccccc1	5.5	-2.3%	-23.1%	/	-14.0	-9.0
CN(CCc1ccccc1)C(=O)c1ccc(NC(=O)Cc2cccc(NC(=O)C3CCN(C(=O)c4ccccc4)CC3)c2)cc1	0.1	?	?	1.9%	-9.1	0.0
N=c1c(S(=O)(=O)c2ccc(F)cc2)cc2c(=O)n3ccccc3nc2n1CC1CCCO1 (stereo not drawn)	-1.4	-25.6%	0.8%	-23.6%	11.9	11.2
